From PubChem BioAssay (Tox21) come the findings set out here.

Test [1] addresses Progesterone receptor (Homo sapiens) (UniProt P06401). The test is described as follows: qHTS assay to identify small molecule agonists of the progesterone receptor (PR) signaling pathway (AID 1346784; calls by dose curve; also: nearly all actives have a fitted effect of over 30% in size). In short, it runs like this: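 Agonist qHTS: compounds pinned onto 3,000 PR-UAS-bla HEK 293T cells per well in charcoal-stripped serum medium, 16hr at 37C, then beta-lactamase activity measured by LiveBLAzer FRET fluorescence after 2 hours at room temperature.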
In general terms: qHTS replaces the single test concentration by a dilution series.

The target is the same in test [2]. The test is described as follows: qHTS assay to identify small molecule antagonists of the progesterone receptor (PR) signaling pathway (AID 1346795; active = well fitted inhibition curve with a large enough effect in the signal ratio in the repeat runs, not every such curve was filed as active; the % refers to the signal ratio; also: potency is read from the fitted curve at half-maximal effect). The method in brief:
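Antagonist mode with agonist R5020 at 1 nM final and 16 hr incubation at 37C. Reporter was beta-lactamase driven by UAS in HEK293T (PR-UAS-bla), 2% charcoal-stripped serum; signal from LiveBLAzer FRET substrate, 2 hr at room temperature.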

A short description of test [3]: qHTS assay to identify small molecule antagonists of the progesterone receptor (PR) signaling pathway - cell viability counter screen (AID 1346798). Also: series mostly up to about 92 µM; nearly all actives have a fitted effect of over 50% in size. The method in brief: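 Cytotoxicity read as CellTiter-Glo luminescence (30 min, room temperature) in the same wells as the beta-lactamase readout. HEK293T PR-UAS-bla cells in charcoal-stripped 2% FBS received compound and R5020, then 16 h at 37C, 5% CO2.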

Test [4] can be described thus: qHTS assay to identify small molecule agonists of the progesterone receptor (PR) signaling pathway - cell viability counter screen (AID 1346799; calls by dose curve; also: nearly all actives have a fitted effect of over 45% in size). In short, it runs like this: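 Cytotoxicity measured by CellTiter-Glo luminescence (30 min, RT) in the same wells as the PR beta-lactamase agonist read. Those HEK293T cells had 16 h compound treatment at 37 C in 2% charcoal-stripped FBS medium.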

Test [5] is described as follows: qHTS assay to identify small molecule antagonists of the TGF-beta/Smad signaling pathway - cell viability counter screen (AID 1346824). Also: nearly all actives have a fitted effect of over 50% in size. The method in brief: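 Cytotoxicity counter-screen run in the same wells as the beta-lactamase Smad reporter read: CellTiter-Glo luminescence after 30 min at room temperature. HEK 293T SBE-bla cells had 5 hr compound exposure at 37 C with TGF-beta1 (0.25 ng/mL stock).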

A short description of test [6]: qHTS assay to identify small molecule agonists of the TGF-beta/Smad signaling pathway - cell viability counter screen (AID 1346829). Also: top concentration of the series differs between compounds; nearly all actives have a fitted effect of over 45% in size. The method in brief: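 After overnight seating at 37 C and 5% CO2, reporter cells got compounds for 5 hr and FRET substrate for 2 hr; cell viability then came from CellTiter-Glo luminescence.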
Test [7] in a line: qHTS assay to identify small molecule agonists of the TGF-beta/Smad signaling pathway (AID 1346859; active = well fitted activation curve with a large enough effect in the signal ratio in the repeat runs, not every such curve was filed as active; the % refers to the signal ratio; also: series mostly up to about 77 µM). The method in brief:
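Fluorescence (ex 405 nm; em 460 and 530 nm) was read 2 h after LiveBLAzer FRET substrate at RT. The preceding compound treatment of overnight-plated SBE-bla HEK293T cells lasted 5 h at 37 C.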

Test [8] has as its target Thyrotropin-releasing hormone receptor (Homo sapiens) (UniProt P34981). The test is described as follows: qHTS assay to identify small molecule antagonists of the thyrotropin-releasing hormone receptor (TRHR) signaling pathway (AID 1346877; active = well fitted inhibition curve with a large enough effect in the repeat runs, not every such curve was filed as active; also: series mostly up to about 51 µM). The method in brief: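 Intracellular calcium fluorescence, read kinetically every second over 3 min, reports TRH-evoked signalling in HEK293 cells carrying TRHR. Test compounds were added 5 min ahead of a 1 nM TRH challenge.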

Test [9] has the same target. The test is described as follows: qHTS assay to identify small molecule agonists of the thyrotropin-releasing hormone receptor (TRHR) signaling pathway (AID 1346891; calls by dose curve; also: series mostly up to about 58 µM). The method in brief: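 Agonist-mode intracellular calcium readout: kinetic fluorescence over 3 min at 1 s intervals after compound addition to TRHR-HEK293 cells (18 h seeded, 2 h dye-loaded at 37 C). Fifteen concentrations, triplicates.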

A short description of test [10]: Human pregnane X receptor (PXR) small molecule agonists, qHTS cell viability counter screen (AID 1346977). Also: nearly all actives have a fitted effect of over 50% in size. In short, it runs like this: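 Same-well viability read: CellTiter-Fluor added after 23 hr compound exposure, fluorescence measured 1 hr later. Cells were PXR-Luc HepG2 seeded at 2,000/well in 5% charcoal-stripped FBS medium, rested 5 hr before dosing at 37 C.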

A short description of test [11]: Caspase-3/7 induction in HepG2 cells by small molecules, qHTS assay (AID 1346978). Also: nearly all actives have a fitted effect of over 15% in size. In short, it runs like this: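 Caspase-3/7 induction was measured by Caspase-Glo 3/7 luminescence (30 min, room temperature) after a 17 hr compound exposure of wild-type HepG2 cells seeded at 2,000 per well and pre-incubated 5 hr.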
The nature of test [12]: Caspase-3/7 induction in CHO-K1 cells by small molecules, qHTS assay (AID 1346980). Also: nearly all actives have a fitted effect of over 15% in size. In short, it runs like this:
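Luminescent Caspase-Glo 3/7 read (30min, room temperature) quantified apoptosis induction. Cells were wild-type CHO-K1, treated with compound for 17hr at 37 C and 5% CO2.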

The nature of test [13]: Caspase-3/7 induction in HepG2 cells by small molecules, qHTS cell viability counter screen (AID 1346981). Also: series mostly up to about 92 µM; nearly all actives have a fitted effect of over 30% in size. The method in brief: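 HepG2, WT, 2,000 cells/well; 5 hr pre-incubation 37 C/5% CO2; compound pin-transferred from DMSO; 16 hr exposure; CellTiter-Fluor, 1 hr; fluorescence read.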
Test [14] has as its target Nuclear receptor subfamily 1 group I member 2 (Homo sapiens) (UniProt O75469). The test is described as follows: Human pregnane X receptor (PXR) small molecule agonists, qHTS assay (AID 1346982). Also: nearly all actives have a fitted effect of over 35% in size. Also: potency is read from the fitted curve at half-maximal effect. In short, it runs like this: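 Luciferase signal from ONE-Glo (30 min, room temperature) measured activation of hPXR-driven CYP3A4 reporter expression in PXR-Luc HepG2 cells treated with compounds for 24 hr at 37 C.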

For test [15], the target named is Cytochrome P450 2D6 (Homo sapiens) (UniProt P10635). Put plainly: Cytochrome P450 Family 2 Subfamily D Member 6 (CYP2D6) small molecule antagonists: luciferase reporter qHTS assay (AID 1671196). Also: nearly all actives have a fitted effect of over 50% in size. Also: potency is read from the fitted curve at half-maximal effect. The method in brief:
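Read-out is luminescence from luciferin formed by CYP2D6 turnover of a proluciferin substrate, recorded as relative luminescence units. Reactions ran 1 h at room temperature after NADPH regeneration solution was added.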
(Reporter assays use an easily measured gene product as a stand-in for the process of interest.)

Test [16] concerns the target Cytochrome P450 2C19 (Homo sapiens) (UniProt P33261). Put plainly: Cytochrome P450 Family 2 Subfamily C Member 19 (CYP2C19) small molecule antagonists: luciferase reporter qHTS assay (AID 1671197). Also: nearly all actives have a fitted effect of over 65% in size. Also: potency is read from the fitted curve at half-maximal effect. The method in brief: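 Inhibition of CYP2C19 was scored from loss of luminescence in a P450-Glo proluciferin substrate assay, NADPH-started and run 1 h at 37C, with ketoconazole as positive control.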

Test [17] can be described thus: Caspase-3/7 induction in CHO-K1 cells by small molecules, qHTS cell viability counter screen (AID 1346979). Also: nearly all actives have a fitted effect of over 35% in size. The method in brief: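 Cytotoxicity counter screen: CellTiter-Fluor added to compound-treated wild-type CHO-K1 cells at 16 h (37C, 5% CO2), fluorescence measured 1 h later; same wells as caspase-3/7 measurement.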
Test [18] concerns the target Nuclear receptor subfamily 1 group I member 2 (Rattus norvegicus) (UniProt Q9R1A7). The test is described as follows: Rat pregnane X receptor (rPXR) activation by small molecules, qHTS assay (AID 1346983). Also: nearly all actives have a fitted effect of over 20% in size. As to conditions: rPXR luciferase reporter cells, One-Glo luminescence, 24 h; stronger effect = higher value. The method in brief:
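Luminescent readout (One-Glo luciferase, 30 min room temperature) followed 24 hr compound treatment at 37 C of rPXR cells plated 2,000 per well and preincubated 5hr; qHTS format with compounds delivered in DMSO.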

The target in test [19] is Nuclear receptor subfamily 1 group I member 2 (Homo sapiens) (UniProt O75469). The test is described as follows: CYP3A4 induction through human pregnane X receptor (PXR) by small molecules, qHTS assay (AID 1346984). Also: nearly all actives have a fitted effect of over 40% in size. The method in brief:
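Luminescence readout: luciferase signal after One-Glo (30 min, room temperature), following 3 h at 37C with 3uM final Luciferin-IPA P450 substrate. Cells were DPX-2 (HepG2, PXR/CYP3A4-luc co-transfected) dosed for 24 h.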

Test [20] has the same target. The test is described as follows: Human pregnane X receptor (PXR) activation by small molecules, qHTS assay (AID 1346985). Also: nearly all actives have a fitted effect of over 40% in size. The method in brief:
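DPX-2 cells (HepG2 co-transfected with a PXR response element and a CYP3A4-promoter luciferase construct) were seeded at 2,000 per well, rested 5 hr at 37C, then exposed to DMSO-dissolved compounds for 24 hr. Activation was read as luciferase luminescence.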

Molecules are shown by their SMILES. Where “and” joins values, the source holds several entries; their conditions need not be identical. Equal values may be shown once. Records with an inconclusive call do not appear. The source holds several records for some structures; these can differ, active in one and inactive in another. Calls of active or inactive are those of the source. Unless noted, calls follow the shape of the dose curve; as a rule, active = well fitted curve in the direction sought with a large enough effect in the repeat runs; inconclusive = weak or mixed curves; inactive = no such curve, though single readings can be large; an effect the other way counts as inactive or inconclusive.
% is scaled to controls: 0 for no effect and ±100 for the full control effect.

Nuclear receptor subfamily 1 group I member 2 (Homo sapiens), sequence (O75469 whole entry, looked up): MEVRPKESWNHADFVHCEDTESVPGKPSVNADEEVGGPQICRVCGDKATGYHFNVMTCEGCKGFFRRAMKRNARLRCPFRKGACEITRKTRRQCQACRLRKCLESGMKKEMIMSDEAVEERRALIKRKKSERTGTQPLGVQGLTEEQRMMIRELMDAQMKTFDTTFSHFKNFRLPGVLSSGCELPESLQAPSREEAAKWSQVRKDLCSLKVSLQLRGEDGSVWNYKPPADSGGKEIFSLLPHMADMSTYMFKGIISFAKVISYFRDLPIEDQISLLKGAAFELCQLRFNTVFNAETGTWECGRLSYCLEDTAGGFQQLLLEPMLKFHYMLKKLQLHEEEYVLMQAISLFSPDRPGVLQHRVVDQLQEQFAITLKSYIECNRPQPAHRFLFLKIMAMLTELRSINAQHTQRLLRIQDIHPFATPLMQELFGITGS
Cytochrome P450 2D6 (Homo sapiens), sequence (P10635 whole entry, looked up): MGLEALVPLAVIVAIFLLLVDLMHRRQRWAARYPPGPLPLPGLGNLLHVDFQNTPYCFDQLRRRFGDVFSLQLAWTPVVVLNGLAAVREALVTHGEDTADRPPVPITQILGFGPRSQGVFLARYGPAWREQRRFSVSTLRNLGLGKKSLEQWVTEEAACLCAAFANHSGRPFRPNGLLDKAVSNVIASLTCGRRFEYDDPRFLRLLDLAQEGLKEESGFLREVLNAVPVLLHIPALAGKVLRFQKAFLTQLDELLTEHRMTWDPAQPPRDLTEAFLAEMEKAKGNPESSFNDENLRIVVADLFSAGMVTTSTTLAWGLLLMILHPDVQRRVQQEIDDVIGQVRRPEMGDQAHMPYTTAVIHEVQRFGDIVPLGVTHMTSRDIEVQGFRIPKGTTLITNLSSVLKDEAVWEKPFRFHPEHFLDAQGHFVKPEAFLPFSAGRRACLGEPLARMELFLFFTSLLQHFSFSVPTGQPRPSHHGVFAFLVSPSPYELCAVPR
Progesterone receptor (Homo sapiens), sequence (P06401 whole entry, looked up): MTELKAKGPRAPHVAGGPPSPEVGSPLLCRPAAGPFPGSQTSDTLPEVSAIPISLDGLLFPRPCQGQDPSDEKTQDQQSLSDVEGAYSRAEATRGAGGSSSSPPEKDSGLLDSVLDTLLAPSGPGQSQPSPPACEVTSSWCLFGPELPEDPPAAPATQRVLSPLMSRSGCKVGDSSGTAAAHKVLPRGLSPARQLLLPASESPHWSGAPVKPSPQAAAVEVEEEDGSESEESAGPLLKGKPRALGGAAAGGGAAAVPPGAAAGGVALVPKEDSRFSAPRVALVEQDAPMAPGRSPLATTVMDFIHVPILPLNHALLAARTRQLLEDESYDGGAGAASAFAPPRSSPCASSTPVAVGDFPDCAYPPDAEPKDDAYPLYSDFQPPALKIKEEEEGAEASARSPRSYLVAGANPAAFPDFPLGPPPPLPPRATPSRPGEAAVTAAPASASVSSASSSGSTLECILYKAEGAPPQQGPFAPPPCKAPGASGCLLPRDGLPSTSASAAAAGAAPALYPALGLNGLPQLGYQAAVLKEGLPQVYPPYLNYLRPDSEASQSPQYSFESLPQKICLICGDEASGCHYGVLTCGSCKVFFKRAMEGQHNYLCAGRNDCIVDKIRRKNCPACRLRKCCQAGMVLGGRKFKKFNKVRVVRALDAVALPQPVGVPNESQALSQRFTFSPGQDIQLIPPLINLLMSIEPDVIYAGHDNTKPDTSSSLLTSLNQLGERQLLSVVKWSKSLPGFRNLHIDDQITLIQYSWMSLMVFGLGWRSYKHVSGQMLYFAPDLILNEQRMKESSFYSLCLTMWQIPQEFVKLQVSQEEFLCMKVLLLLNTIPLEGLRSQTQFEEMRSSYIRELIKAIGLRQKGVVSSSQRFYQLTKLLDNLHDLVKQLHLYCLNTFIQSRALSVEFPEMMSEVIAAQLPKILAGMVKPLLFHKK
Thyrotropin-releasing hormone receptor (Homo sapiens), sequence (P34981 whole entry, looked up): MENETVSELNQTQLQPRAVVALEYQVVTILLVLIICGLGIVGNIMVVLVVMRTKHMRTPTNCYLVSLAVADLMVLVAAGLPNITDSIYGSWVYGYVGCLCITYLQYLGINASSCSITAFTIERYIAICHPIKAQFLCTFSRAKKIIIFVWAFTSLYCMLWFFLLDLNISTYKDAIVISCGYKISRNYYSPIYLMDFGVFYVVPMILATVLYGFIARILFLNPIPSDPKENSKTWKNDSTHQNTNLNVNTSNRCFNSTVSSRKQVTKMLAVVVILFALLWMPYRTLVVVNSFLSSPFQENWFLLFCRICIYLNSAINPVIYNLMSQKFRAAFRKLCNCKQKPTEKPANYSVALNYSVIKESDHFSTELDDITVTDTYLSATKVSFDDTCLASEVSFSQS
Cytochrome P450 2C19 (Homo sapiens), sequence (P33261 whole entry, looked up): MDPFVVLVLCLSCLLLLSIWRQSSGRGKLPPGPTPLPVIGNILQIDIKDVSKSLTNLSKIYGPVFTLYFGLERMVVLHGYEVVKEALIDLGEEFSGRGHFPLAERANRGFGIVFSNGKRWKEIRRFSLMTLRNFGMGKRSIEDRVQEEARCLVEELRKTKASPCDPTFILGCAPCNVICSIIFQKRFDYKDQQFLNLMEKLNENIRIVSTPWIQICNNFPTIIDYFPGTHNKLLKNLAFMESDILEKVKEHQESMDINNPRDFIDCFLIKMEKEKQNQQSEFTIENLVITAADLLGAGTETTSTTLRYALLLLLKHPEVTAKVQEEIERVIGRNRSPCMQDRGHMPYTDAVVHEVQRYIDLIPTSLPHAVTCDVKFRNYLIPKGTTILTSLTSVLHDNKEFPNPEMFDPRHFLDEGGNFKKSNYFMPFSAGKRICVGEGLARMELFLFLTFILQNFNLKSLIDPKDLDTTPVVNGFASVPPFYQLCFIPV
Nuclear receptor subfamily 1 group I member 2 (Rattus norvegicus), sequence (Q9R1A7 whole entry, looked up): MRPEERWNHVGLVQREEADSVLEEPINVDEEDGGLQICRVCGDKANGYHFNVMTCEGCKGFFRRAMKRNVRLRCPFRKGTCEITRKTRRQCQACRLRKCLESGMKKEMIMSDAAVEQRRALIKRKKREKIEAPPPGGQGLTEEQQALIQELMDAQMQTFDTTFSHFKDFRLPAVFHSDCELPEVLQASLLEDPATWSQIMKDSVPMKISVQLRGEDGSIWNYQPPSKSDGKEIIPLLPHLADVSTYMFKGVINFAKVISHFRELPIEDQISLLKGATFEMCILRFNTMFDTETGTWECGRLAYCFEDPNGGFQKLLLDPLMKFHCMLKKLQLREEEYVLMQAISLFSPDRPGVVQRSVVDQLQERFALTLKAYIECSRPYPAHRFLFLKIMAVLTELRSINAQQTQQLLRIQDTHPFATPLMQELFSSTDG

Regarding `COc1cc(NC(=O)CC(C)=O)c(OC)cc1Cl`, the Potency entry in [1], in test [2], in [3], in test [4], in test [5] and in test [6] was “inactive” each time. Besides, the Potency entry in [7], in test [8], in [10], in [11], in test [12] and in [13] was “inactive” throughout. Besides, the molecule was called inactive in test [9]. In addition, the Potency in test [14] is 68.9 µM (active) and 24.3 µM (active); in [15] it was 79.6 µM (active); in [16], 40.1 µM (active) and 39.9 µM (active).

With `C1CCCNCC1`, the Potency entry in test [1], in test [2], in test [3], in test [4], in test [5] and in [6] was “inactive” in each case. Moreover, the Potency result in [7], in test [8], in test [10], in [11], in test [12] and in test [13] was “inactive” throughout. The Potency result in [14], in test [15] and in [16] was “inactive” throughout. Further, the result in test [9] was inactive.

For `COC(=O)OC`, the Potency result in test [1], in test [2], in test [3], in test [4], in test [5] and in test [6] was “inactive” each time. Also, the Potency result in [7], in test [8], in [10], in [11], in [12] and in test [13] was “inactive” throughout. Besides, the Potency result in [14], in test [15] and in [16] was “inactive” each time. Moreover, in test [9], the molecule was classed as inactive.

In the case of `C=C(CC(=O)O)C(=O)O`, the Potency entry in [1], in test [2], in test [3], in test [4], in test [5] and in [6] was “inactive” in each case. Further, the Potency entry in [7], in test [8], in test [11], in test [17], in test [12] and in [13] was “inactive” each time. Further, the molecule was classed as inactive in test [9].

`COc1c2ccoc2cc2oc(=O)ccc12`: the Potency result in [1], in test [3], in test [4], in test [5], in [6] and in [7] was “inactive” in each case. Also, the Potency result in [8], in test [10], in test [11], in test [12] and in test [13] was “inactive” each time. For the same molecule, the Potency in [2] is 15.7 µM (active); in test [14] it was 55.7 µM (active) and 21.7 µM (active); in test [15], 4.08 µM (active) and inactive; in test [16] it was 5.77 µM (active) and 8.94 µM (active). Besides, the molecule was called inactive in test [9].

For `Clc1cccc(Cl)c1NC1=NCCN1`, the Potency result in test [1], in test [2], in test [3], in test [4], in test [5] and in test [6] was “inactive” in each case. Besides, the Potency entry in [7], in [10], in [11], in test [17], in test [12] and in [13] was “inactive” in each case.

For the molecule `CC/C(C)=N/O`, the Potency entry in test [1], in [2], in test [3], in [4], in test [5] and in test [6] was “inactive” each time. The Potency result in test [7], in test [8], in [10], in test [11], in test [12] and in test [13] was “inactive” throughout. In addition, the Potency entry in test [14] and in [15] was “inactive” throughout. Also, the molecule was called inactive in test [9].

For `NC1CCCCC1N` (stereo not given), the Potency entry in [1], in test [2], in [3], in test [4], in [5] and in test [6] was “inactive” in each case. Besides, the Potency result in test [7], in test [10], in [11], in [17], in [12] and in test [13] was “inactive” throughout.

As for `CC(=O)OC[C@H]1O[C@@](COC(C)=O)(O[C@H]2O[C@H](COC(C)=O)[C@@H](OC(C)=O)[C@H](OC(C)=O)[C@H]2OC(C)=O)[C@@H](OC(C)=O)[C@@H]1OC(C)=O`, the Potency entry in test [1], in [2], in test [3], in [4], in test [5] and in test [6] was “inactive” each time. Besides, the Potency entry in test [7], in [8], in test [10], in test [11], in test [12] and in test [13] was “inactive” throughout. Also, the Potency entry in test [14], in [19], in [15] and in [16] was “inactive” each time. Also, the call in [9] and in [20] was inactive. The max activation in test [18] was -1.94% (inactive).
